# Bioassay records (PubChem)
# ABHD5-PLIN5 inh: inhibitors of human ABHD5-perilipin-5 interaction | Q00G26+Q8WTS1 | 0.78% of 360,000 active | Split G. princeps luciferase complementation, luminescence, 4 h | inhibition, % at 4 µM | AID 602281;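 active = inhibition above the mean inhibition across every tested compound plus 3 SD, cut at about 22% in these data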;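 also: 0% = DMSO only wells and the 100% control is not disclosed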
# CF NFkB block: blocks PAF-induced NF-kB reporter in cystic fibrosis cells; KKLEB NF-kB-GFP reporter, GFP fluorescence overnight; inhibition, % at 5 µM; 0.86% of 360,000 active; AID 588850;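 active = at least 50% inhibition at 5 µM, scaled per plate between neutral and stimulator controls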;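 also: PAF is a Pseudomonas aeruginosa culture filtrate used as stimulus; plate controls were PAF-stimulated DMSO wells for no effect and unstimulated DMSO wells for full effect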
# Peg3 promoter: inhibitors of Peg3 promoter; HeLa PEG-Prom luciferase reporter, luminescence, overnight; inhibition, % at 20 µM; 1.7% of 360,000 active;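 active = inhibition of at least 50% at 20 µM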
# HIF-2a inh: HIF-2a inhibition. 786-0 RCC cells HIF-2a reporter, luciferase luminescence, overnight. 0.72% of 360,000 active. inhibition, % at 18.8 µM;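 active = inhibition of the luminescence signal of 40% or more relative to plate controls, in a single-dose primary screen at 18.75 µM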
# TRPM1 prom inh: reduces MITF-dependent TRPM1 promoter luciferase signal | AID 488899 | inhibition, % at 12.5 µM | SK-MEL-5 TRPM1 promoter luciferase, 24 h | 0.83% of 330,000 active;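 active = mean inhibition across replicates of 60% or more, whatever share of single replicates reaches that level; inconclusive = some that reach 60%, reason not given; inactive = mean inhibition across replicates below 60%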
# KKLEB tox: counter-screen for CF NF-kB inhibitors: cytotoxicity | KKLEB CF airway cells viability, ATPlite luminescence, overnight; hits give low values; cells stimulated with P. aeruginosa culture filtrate | activity change (cytotoxicity), % at 5 µM | 0.36% of 360,000 active | AID 602141;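 active = corrected activity change at or below -50% at 5 µM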
# ABHD5-PLIN5 conf: confirmation of human ABHD5-PLIN5 interaction inhibitors. shares compounds with ABHD5-PLIN5 inh. biochemical ABHD5-PLIN5 interaction, luminescence. inhibition, % at 4 µM. 67% of 2,200 active. AID 651612; in the data active = inhibition above about 23%;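 also: 0% = DMSO vehicle wells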
# HNF4 counter: counter-screen for ABHD5-PLIN5 inhibitors: HNF4 split-luciferase. shares compounds with ABHD5-PLIN5 inh. HNF4 dimerization, luminescence, biochemical. inhibition, % at 4 µM. 77% of 2,200 active;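 active = mean inhibition across replicate wells exceeding the computed hit threshold, cut at about 13% in these data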;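 also: light from luciferase halves that rejoin when HNF4 fusion proteins dimerize; 0% = DMSO only wells and the 100% control is not given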
# Target sequence (P41235 whole entry, looked up, the tested form may be a part): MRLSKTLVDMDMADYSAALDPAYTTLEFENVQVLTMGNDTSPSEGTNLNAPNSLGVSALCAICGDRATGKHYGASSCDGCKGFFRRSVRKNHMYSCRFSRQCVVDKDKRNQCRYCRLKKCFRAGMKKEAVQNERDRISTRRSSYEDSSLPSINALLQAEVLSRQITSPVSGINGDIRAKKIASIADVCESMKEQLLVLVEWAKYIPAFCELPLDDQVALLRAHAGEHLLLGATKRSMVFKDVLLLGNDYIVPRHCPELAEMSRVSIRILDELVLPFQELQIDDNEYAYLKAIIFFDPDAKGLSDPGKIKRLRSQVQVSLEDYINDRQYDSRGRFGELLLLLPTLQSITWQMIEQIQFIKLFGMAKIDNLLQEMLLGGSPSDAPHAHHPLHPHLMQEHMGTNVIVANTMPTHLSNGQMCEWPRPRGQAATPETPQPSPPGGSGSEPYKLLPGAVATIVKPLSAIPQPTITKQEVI
# Mdm2 MdmX conf: Mdm2/MdmX (human) interaction inhibition, confirmed | shares compounds with HIF-2a inh | SaOS-2 split-luciferase Mdm2/MdmX complementation, luminescence | inhibition, % at 8 µM | 99% of 740 active | AID 504601;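 active = mean inhibition of the luminescence signal across two replicates at or above 26 percent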
# HIF-2a inh conf: confirmation of HIF-2a inhibitors | shares compounds with HIF-2a inh | 786-0 RCC cells, HIF-2a luciferase reporter luminescence, overnight | inhibition, % at 18.8 µM | 56% of 1,800 active;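 active = mean inhibition across four replicates of at least 40 percent at the single tested concentration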
# HIF-1a counter: counter-screen for HIF-2a inhibitors: HIF-1a inhibition in MiaPaCa-2 cells | shares compounds with HIF-2a inh | MiaPaCa-2 HIF-1a luciferase reporter, desferoxamine, overnight | inhibition, % at 18.8 µM | 72% of 1,800 active;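 active = mean inhibition of the reporter signal across four replicates at the single tested dose of 50% or more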
# An asterisk follows results filed as active; ? = inconclusive; · = no result given. This is a sample that favours compounds with a hit; in the whole collection about 3% have one here.
SMILES,ABHD5-PLIN5 inh,CF NFkB block,Peg3 promoter,HIF-2a inh,TRPM1 prom inh,KKLEB tox,ABHD5-PLIN5 conf,HNF4 counter,Mdm2 MdmX conf,HIF-2a inh conf,HIF-1a counter
Cc1ccc(N(C)C(=O)c2cc(S(=O)(=O)N3CCCC3)cn2C)cc1,-5.1,8.7,3.5,6.7,-6.8,8.6,·,·,·,·,·
CC1=C(CO)C(=O)OC([C@@H](C)C2CC[C@H]3C4C[C@H]5O[C@]56[C@@H](O)C=CC(=O)[C@]6(C)C4CC[C@]23C)C1 (stereo not given in full),64.6*,84.6*,109.4*,94.2*,106.4*,-3.1,76.7*,76.6*,·,97.1*,107.0*
CNc1nc(NCc2ccccc2)c2ccccc2n1,6.1,-22.3,-0.6,8.7,13.7,-0.9,·,·,·,·,·
CN(C(=O)c1cc(COc2ccc(F)cc2Cl)on1)C1CCOC1 (stereo not given),0.7,-17.3,-25.9,-66.1,·,-9.9,·,·,·,·,·
Cc1ccc2nc(NNC(=O)c3ccc4c(c3)OCCO4)sc2c1,-9.9,25.0,-10.5,-18.2,·,-16.4,·,·,·,·,·
O=S(=O)(/C(=C/c1ccc(C(F)(F)F)cc1)c1nc2ccccc2[nH]1)c1ccccc1,70.2*,83.5*,106.2*,89.9*,90.5*,-64.2*,104.2*,103.3*,·,98.9*,107.1*
O=C(c1cccs1)N1C[C@@H](n2cc(-c3ccc(F)cc3)nn2)[C@H](O)C[C@@H]1c1ccccc1,-6.0,-31.4,13.8,-2.2,·,-5.2,·,·,·,·,·
Cc1ccc(NC(=O)c2nc(S(=O)(=O)Cc3ccccc3C)ncc2Cl)cc1C,71.7*,99.0*,108.1*,93.0*,77.9*,-97.6*,97.9*,97.4*,103.5*,·,·
CCN(C(=O)COC(=O)/C(=C/c1ccccc1)n1nnnc1C)C1CCCCC1,34.1*,13.9,15.9,42.4*,10.2,16.6,51.6*,35.7*,·,36.6,62.6*
COC(=O)c1ccc(NC(=O)c2nc(S(=O)(=O)Cc3cccc(C)c3)ncc2Cl)cc1,44.3*,85.2*,99.0*,92.2*,94.0*,-101.4*,92.0*,95.2*,103.5*,75.3*,94.5*
CN(c1ccccc1)S(=O)(=O)c1ccc(NC(=O)c2nc(S(C)(=O)=O)ncc2Cl)cc1,77.9*,107.8*,110.6*,64.8*,100.5*,-28.8,91.1*,106.3*,103.2*,99.5*,94.1*
CCOc1cc(/C=C/C(=O)c2ccc(O)cc2)ccc1OCC(=O)N(C)C,9.2,15.9,6.3,15.7,21.9,-0.4,·,·,·,·,·
CCc1ccc(OCCNC(=O)c2ccccc2SCc2ccc(F)cc2)cc1,-6.4,12.5,21.8,11.9,9.4,-15.6,·,·,·,·,·
COc1ccc(C(=O)CC(=O)c2ccc(C(C)(C)C)cc2)cc1,-2.1,2.1,-38.0,-25.8,-13.4,-15.8,·,·,·,·,·
CC(C)c1ccc(/C=C(\c2nc3ccccc3[nH]2)S(=O)(=O)c2ccccc2)cc1,75.4*,93.4*,104.5*,90.1*,87.5*,-68.3*,89.8*,71.5*,103.0*,97.8*,104.2*
CC(C)c1nnc(NC(=O)c2nc(S(=O)(=O)Cc3ccccc3)ncc2Cl)s1,35.1*,99.8*,104.8*,91.6*,82.6*,-87.3*,84.5*,68.5*,101.7*,·,·
O=C(C[C@H]1CC[C@@H]2[C@H](COC[C@H](O)CN2Cc2cccc(C(F)(F)F)c2)O1)NCCc1ccccc1,-6.8,·,·,6.3,·,·,·,·,·,·,·
CC1(C)Cc2c(cnn2-c2ccccc2)C(NC(=O)CCc2ccc(=O)[nH]n2)C1 (stereo not given),7.0,-32.0,5.4,17.4,-20.9,12.8,·,·,·,·,·
CCc1ccc(NC(=O)c2nc(S(=O)(=O)Cc3ccccc3)ncc2Cl)cc1,77.4*,91.3*,100.7*,94.9*,92.2*,-96.8*,89.4*,89.3*,103.5*,88.0*,87.0*
O=C(CCl)Nc1cccc(Oc2cnccn2)c1,-12.2,-31.2,21.5,11.4,30.2,8.1,·,·,·,·,·
COc1ccc(C(C)NC(=O)c2ccc(Cl)cc2)cc1OC (stereo not given),-1.7,23.6,25.6,17.1,4.5,-7.5,·,·,·,·,·
Cc1cccc(CS(=O)(=O)c2ncc(Cl)c(C(=O)NCc3ccc4c(c3)OCO4)n2)c1,49.5*,88.8*,103.5*,62.3*,?,-22.1,86.8*,105.4*,·,49.0*,47.2
Cc1ccc(S(=O)(=O)c2ncccc2[N+](=O)[O-])cc1,42.5*,102.1*,101.8*,72.4*,76.6*,-64.6*,55.4*,70.2*,100.5*,46.7*,20.2
CCS(=O)(=O)c1ncc(Cl)c(C(=O)Nc2ccc(S(=O)(=O)N3CCC(C)CC3)cc2)n1,73.3*,98.0*,104.8*,86.2*,97.2*,-105.4*,98.8*,103.4*,102.7*,99.2*,102.7*
CCNc1ccc2noc3c2c1C(=O)c1ccccc1-3,4.8,-57.2,-75.1,-228.0,18.8,-2.2,·,·,·,·,·
SMILES,ABHD5-PLIN5 inh,CF NFkB block,Peg3 promoter,HIF-2a inh,TRPM1 prom inh,KKLEB tox,ABHD5-PLIN5 conf,HNF4 counter,Mdm2 MdmX conf,HIF-2a inh conf,HIF-1a counter
C=C1c2cc3c(cc2NC(=S)N1Cc1ccccc1)OCO3,-1.2,-6.9,9.4,-4.6,·,11.9,·,·,·,·,·
O=C(/C=C/c1cccc(Cl)c1)c1ccc([N+](=O)[O-])o1,95.8*,87.1*,99.0*,96.6*,97.6*,-46.4,103.5*,110.2*,102.0*,·,·
O=C(NC1CCC(O)CC1)c1ccc(NS(=O)(=O)c2cccc([N+](=O)[O-])c2)cc1 (stereo not given),-0.8,27.8,15.8,15.3,-4.7,-2.0,·,·,·,·,·
Cn1ccnc1SCC(=O)NC1(C#N)CCCCC1,14.3,10.0,-8.3,8.3,-5.3,-9.7,·,·,·,·,·
Cc1noc(/C=C/c2ccccn2)c1[N+](=O)[O-],42.2*,5.0,26.4,72.7*,53.6,-10.7,77.3*,70.2*,·,86.5*,106.4*
Nc1nnnn1/N=C/C(Br)=C/c1ccccc1,28.3*,91.2*,114.1*,83.0*,84.5*,-94.4*,53.9*,51.1*,102.7*,29.6,104.1*
